# Test results published in PubChem BioAssay.
# Calls of active or inactive are those of the source. Unless noted, the rule behind the calls is not given here.
# What was measured:
# [1] = inhibition of Brca1/Bard1 split-luciferase complementation, confirmation, counter-screen for Mdm2/MdmX interaction inhibitor project, luminescence, single concentration (AID 504668); conditions: Brca1/Bard1 bimolecular luciferase complementation counterscreen, at 8 µM, stronger effect = higher value
# PEG-3 [2] = target: PEG-3 (UniProt Q6IN02); assay: Peg3 promoter luciferase inhibitors, potency, dose response, cell-based, HeLa, CREF/GAPDH counter-screen panel (AID 624167); conditions: CREF/GAPDH counter-screens; HeLa PEG-Prom luciferase reporter, overnight, run 1, dose range 1, at 100 µM (top of the series) unless noted
# PEG-3 [3] = target: PEG-3 (UniProt Q6IN02); assay: as above; conditions: CREF/GAPDH counter-screens; HeLa PEG-Prom luciferase reporter, overnight, run 2, dose range 1, at 100 µM (top of the series) unless noted
# Rat fibroblasts (CREF) [4] = assay: as above; conditions: CREF/GAPDH counter-screens; run 1, dose range 1, at 100 µM (top of the series)
# Rat fibroblasts (CREF) [5] = assay: as above; conditions: CREF/GAPDH counter-screens; run 2, dose range 1, at 100 µM (top of the series)
# [6] = target: Tumor necrosis factor receptor superfamily member 10B (Homo sapiens) (UniProt O14763); assay: caspase-8 TRAIL sensitization, hit retest, confirmation, cell-based, NB7+caspase-8, with/without TRAIL, luminescence panel (AID 651596; in the data active = activity above about 50%); conditions: NB7 neuroblastoma + caspase-8, TRAIL sensitization, luminescence viability, with TRAIL, mean of runs, at 10 µM, stronger effect = higher value
# [7] = as above; conditions: NB7 neuroblastoma + caspase-8, without TRAIL, luminescence viability, without TRAIL, mean of runs, at 10 µM
# [8] = inhibitors of PAF-induced NFkB signaling in CF airway cells, dose response, cell-based, uHTS hits, panel, cytotoxicity readout (AID 624344); conditions: CF bronchial epithelial cells, PAF-induced NFkB reporter inhibition, with PAF, run 1; at 79 µM (top of the series) unless noted
# [9] = as above; conditions: CF bronchial epithelial cells, PAF-induced NFkB reporter inhibition, with PAF, run 2; at 79 µM (top of the series) unless noted
# Chain of PEG-3 (Q6IN02 whole entry, looked up): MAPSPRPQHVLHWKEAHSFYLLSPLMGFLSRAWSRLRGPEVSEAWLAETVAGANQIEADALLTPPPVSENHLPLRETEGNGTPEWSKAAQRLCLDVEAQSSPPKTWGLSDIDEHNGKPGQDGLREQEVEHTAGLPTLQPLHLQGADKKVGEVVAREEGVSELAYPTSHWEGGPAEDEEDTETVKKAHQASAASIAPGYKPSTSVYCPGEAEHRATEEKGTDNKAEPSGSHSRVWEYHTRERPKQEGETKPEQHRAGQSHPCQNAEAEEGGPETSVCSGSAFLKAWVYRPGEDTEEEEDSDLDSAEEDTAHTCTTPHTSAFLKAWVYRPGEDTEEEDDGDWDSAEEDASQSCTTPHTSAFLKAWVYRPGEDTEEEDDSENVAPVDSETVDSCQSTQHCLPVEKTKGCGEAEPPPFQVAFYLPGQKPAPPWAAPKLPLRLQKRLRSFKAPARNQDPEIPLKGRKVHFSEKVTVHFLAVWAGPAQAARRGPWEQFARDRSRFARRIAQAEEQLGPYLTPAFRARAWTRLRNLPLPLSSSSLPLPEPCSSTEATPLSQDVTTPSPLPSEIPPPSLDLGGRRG
# Chain of Tumor necrosis factor receptor superfamily member 10B (Homo sapiens) (O14763 whole entry, looked up): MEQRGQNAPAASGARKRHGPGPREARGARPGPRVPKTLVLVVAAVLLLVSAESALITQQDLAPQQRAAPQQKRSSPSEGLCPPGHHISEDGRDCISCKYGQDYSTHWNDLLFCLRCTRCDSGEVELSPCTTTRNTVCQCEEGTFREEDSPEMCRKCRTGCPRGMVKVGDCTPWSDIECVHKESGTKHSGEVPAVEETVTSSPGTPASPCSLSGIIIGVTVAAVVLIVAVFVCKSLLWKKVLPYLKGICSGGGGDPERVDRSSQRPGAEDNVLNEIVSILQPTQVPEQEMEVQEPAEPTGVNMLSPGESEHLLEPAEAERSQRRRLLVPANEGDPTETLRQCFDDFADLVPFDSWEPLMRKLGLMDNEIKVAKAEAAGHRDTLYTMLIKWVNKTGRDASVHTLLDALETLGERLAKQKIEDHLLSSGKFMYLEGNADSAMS
SMILES,inhibition [1],inhibition (PEG-3 [2]) [%],inhibition (PEG-3 [3]) [%],inhibition (Rat fibroblasts (CREF) [4]) [%],inhibition (Rat fibroblasts (CREF) [5]) [%],activity [6] [%],activity [7] [%],inhibition [8] [%],inhibition [9] [%]
c1ccc(-c2noc(-c3ccc4c(c3)OCO4)n2)nc1,29.3% (active),91.3,94.5,95.9,95.7,93.2,93.7,–,–
Cc1nc2cc(-c3ccccc3)sc2c(=O)n1N,30% (active),102,97.8,93.7,92,73.1,73.6,–,–
Cc1ccc(-c2nnc(SCC(=O)Nc3ccccc3F)o2)cc1,32.6% (active),98.6,94.7,97.2,97.2,83,83.2,–,–
Cc1ccc(NC(=O)Nc2nnc(-c3ccncc3)s2)cc1C,23.3% (active),–,–,–,–,–,–,102,114
O=C(N/N=C\c1c(O)ccc2ccccc12)c1cncc(Br)c1,26.8% (active),82.3,79.4,78.3,79.5,–,–,–,–
O=C(CCSc1nc2ccccc2s1)N/N=C/c1c(O)ccc2ccccc12,31.6% (active),58.9,82.3,40.6,38,–,–,–,–
Cc1ccc2oc(/N=C(\N)NC(=O)C(C)(C)C)nc2c1,31.8% (active),98,94.5,82.5,79.9,–,–,–,–
O=C(CNc1ccccc1)N/N=C/c1c(O)ccc2ccccc12,26.6% (active),44.6,64.1,73.1,49.7,–,–,–,–
COc1ccc(C(NC(C)=O)c2ccc3cccnc3c2O)c(OC)c1 (stereo not drawn),31.2% (active),64.7,59.9,-4.86,50.2,–,–,–,–
Cn1c(=O)c2c(nc(Oc3ccc4ccccc4c3)n2C)n(C)c1=O,33.6% (active),–,–,–,–,–,–,93.3,81.7
O=C(O)c1cccc(COc2ccc3c(c2)CCC3)c1,24.1% (active),98.5,99.1,91.1,89.3,–,–,–,–
O=C(NCCc1ccccc1)c1ccc2c(c1)OCCO2,27.8% (active),94.6,97.9,99,98.4,89.7,90.2,–,–
COc1ccc(-c2cn[nH]c2-c2ccc(OC)cc2O)cc1,32.5% (active),–,–,–,–,–,–,103,112
O=C(Nc1ccc(N2CCOCC2)cc1)c1cnsn1,32.1% (active),96.4,98.9,97.9,60.2,78.7,75.9,–,–
CCOc1ccc(C(=O)O/N=C(\N)c2ccccn2)cc1,33% (active),98,98.8,97.8,98.6,–,–,–,–
Cc1ccc2nc(-c3ccccc3)cn2c1,32.2% (active),97.5,99,100,99.1,94,93.9,–,–
Cc1cnc(NC(=O)c2ccc3c(c2)OCCO3)s1,28.6% (active),98.1,97,100,99.6,98.2,98.5,–,–
CN(C(=O)OC(C)(C)C)c1ccc(-c2nc3ccccc3s2)cc1,24.8% (active),96.5,98.2,–,–,92.6,91.2,–,–
Cc1cc(C(=O)COC(=O)c2ccccc2O)c(C)n1CC1CCCO1 (stereo not drawn),35.8% (active),99.1,101,99.6,99.2,91.2,88.9,–,–
C=CCc1cccc(/C=N/NC(=O)C(C)Nc2cccc(C)c2)c1O (stereo not drawn),34.9% (active),60.8,62,39.7,47.8,–,–,–,–
CCOC(=O)Nc1ccc2c(c1)N(C(=O)CCN(CC)CC)c1ccccc1S2=O (stereo not drawn),29.9% (active),–,–,–,–,–,–,102,107
Cc1cc(NC(c2ccc(Cl)cc2)c2ccc3cccnc3c2O)no1 (stereo not drawn),27.4% (active),37.1,87.1,37.2,44.8,–,–,–,–
COc1ccc(-c2nsc3c(N4CCCCC4C)ncnc23)cc1 (stereo not drawn),24.8% (active),89.7,93.5,–,–,86.8,87.7,–,–
CC(C)(C)c1ccc(Cn2c(=O)cnc3ccccc32)cc1,25.9% (active),100,100,98.2,84.5,–,–,–,–
COc1ccc2[nH]c3c(c2c1)CC(C)NC3=O (stereo not drawn),33.6% (active),–,–,–,–,–,–,103,112
O=C(NC1=NCCS1)C1COc2ccccc2O1 (stereo not drawn),34% (active),96.4,97.6,86.9,87.4,–,–,–,–
O=c1c2ccccc2sc2ccc(C#CC3(O)CCCCC3)cc12,25.4% (active),99.4,98,100,100,97.6,97.2,–,–
